The text below walks through data of ChEMBL document CHEMBL3988442, “University of Dundee, Small-Polar-MMV Screening Library” (2021).

This experiment deals with Trypanosoma brucei. The experiment can be described thus: Trypanosoma brucei 72 hour study. Details: scale not given: in the data most compounds retested in dose-response had high values. It is filed as functional, organism-based.

Out of some 66,000 compounds screened, about 960 (1.5%) showed an effect of 50% or more. The list comes from a sample in which strong results are over-represented; it also holds similar structures and randomly drawn compounds.

Take `CC1N(c2cnn(C)c2)C(=O)COC12CCN(c1ccccn1)CC2.O=C(O)C(F)(F)F` (centres undefined): the “Percent Effect” value (30.3 µM, […]) is -14.53%.

Take `CC(C)NC(=O)C1CN(Cc2ccc(F)cc2)CC12CCOCC2.O=C(O)C(F)(F)F` (centres undefined): the “Percent Effect” value (30 µM, 30.03 µM) was -12.09%.

Turning to `CCC(C)(COc1ncccc1Cl)NCC(=O)NCC(C)C` (centres undefined), the “Percent Effect” value (30 µM, 30.03 µM) is given as -31.89%.

`CCC1=N[C@@]2(CC[C@@H]3CN(CC4CC4)C[C@@H]32)C(=O)N1CC1CC1.O=C(O)C(F)(F)F`: for the setting “30 µM, 30.03 µM”, the “Percent Effect” value was -23.62%.

Consider `COc1ccnc(N2CCCN(C(=O)Cc3ccc(C)s3)CC2)n1`, for which the “Percent Effect” value (10 µM) was -47.83%.

On to `Cc1cccc(CNC2CC3(CCN(CCO)CC3)c3ccccc32)n1.O=C(O)C(F)(F)F.O=C(O)C(F)(F)F` (centres undefined), for which the “Percent Effect” value (30.3 µM, […]) is 13.54%.

In the case of `Cn1ncc2c1C(COCC1CC1)CN(C(=O)c1cscn1)C2.O=C(O)C(F)(F)F` (centres undefined), the “Percent Effect” value (30 µM, 30.03 µM) is 21.88%.

For the molecule `Cn1cc(CN2CCn3cc(CNC(=O)c4cccn4C)nc3C2)cn1.O=C(O)C(F)(F)F`, the “Percent Effect” value (30 µM, 30.03 µM) stood at 21.81%.

Take `CC(=O)N1CCCCCC1C1CCN(c2ncccc2C#N)CC1` (centres undefined): the “Percent Effect” value (30.3 µM, […]) is 13.42%.

On to `N#Cc1cccnc1N1CCC(C2CCCCCN2C(=O)C2CC2)CC1` (centres undefined), for which the “Percent Effect” value (30.3 µM, […]) came to 53.48%.

Regarding `N#Cc1cccnc1N1CCC(C2CCCCCN2C(N)=O)CC1` (centres undefined), under “30.3 µM, […]”, the “Percent Effect” value amounted to 5.33%.

Take `Cn1cnnc1-c1ccnc(NCc2ccccc2)c1`: the “Percent Effect” value (30.3 µM, […]) stood at 5.527%.

On to `Cn1nccc1CN1CCOC(c2ccc(-c3cncnc3)cn2)C1` (centres undefined), for which the “Percent Effect” value (30.3 µM, […]) worked out at 1.674%.

Turning to `Cn1nccc1CN1CCOC(c2cccc(Nc3ccccn3)n2)C1` (centres undefined), the “Percent Effect” value (30.3 µM, […]) came to 100.5%.

Turning to `Br.Cn1nccc1CN1CCOC(c2cccc(-c3cncnc3)n2)C1` (centres undefined), the “Percent Effect” value (30.3 µM, […]) is listed as -1.234%.

For the molecule `NC(=O)c1cc(NC(=O)N2CCOCC2)ccc1F`, the “Percent Effect” value (30 µM, 30.03 µM) was -9.926%.

With `O=C(Nc1ccc(F)c(Br)c1)N1CCCC1`, the “Percent Effect” value (30 µM, 30.03 µM) is given as 97.43%.

As to `NC(=O)c1cc(NC(=O)N2CCCCCC2)ccc1F`, the “Percent Effect” value (30 µM, 30.03 µM) is recorded as -43.72%.

Turning to `CC(C)CN1CCC2(C=C(C(=O)N(C)C)c3ccccc32)CC1.O=C(O)C(F)(F)F`, the “Percent Effect” value (30.3 µM, […]) is -83.33%.

For `Cc1ccc(CN2CCn3cc(CNC(=O)c4cnn(C)c4)nc3C2)s1.O=C(O)C(F)(F)F`, where the note is “30 µM, 30.03 µM”, the “Percent Effect” value was -34.09%.

Regarding `CC(C)C(=O)N1CCC2(CC1)COCCN2Cc1ccc(F)cc1.O=C(O)C(F)(F)F`, the “Percent Effect” value (30 µM, 30.03 µM) is recorded as 21.09%.

In the case of `Cc1cc2c(=O)n3c(nc2s1)CCN(Cc1cncn1C)CC3.Cl`, the “Percent Effect” value (30.3 µM, […]) came out at 6.762%.

For `CCNC(=O)NC(=O)CNc1cc(C#N)ccc1OCC`, the “Percent Effect” value was -6.445% (30.3 µM, […]) and -44.56% (10 mM, 10 mM as filed; unlikely as a test dose).

For `CCCNC(=O)CNc1cc(C#N)ccc1OCC`, under “30 µM, 30.03 µM”, the “Percent Effect” value was determined as 58.39%.

For the molecule `CCOc1ccc(C#N)cc1NCC(=O)OC`, the “Percent Effect” value by setting is: (30.3 µM, […]) -4.293%; (10 mM, 10 mM as filed; unlikely as a test dose) -28.98%.

With `CC(C)C[C@@H](N)C(=O)N(C)Cc1csc(C(C)C)n1`, the “Percent Effect” value (30 µM, 30.03 µM) stood at 100.6%.

With `CC(C)c1nc(CN(C)C(=O)c2ccc3c(c2)OCC(=O)N3)cs1`, the “Percent Effect” value (30 µM, 30.03 µM) was found to be 17.57%.

For the molecule `CC(C)c1nc(CN(C)C(=O)CCc2ccc3c(c2)OCO3)cs1`, the “Percent Effect” value (30 µM, 30.03 µM) stood at 12.36%.

Take `CC(C)c1nc(CN(C)C(=O)c2ccc3c(c2)OCO3)cs1`: the “Percent Effect” value (30 µM, 30.03 µM) worked out at 56.82%.

On to `CCN(CC)C(=O)Cc1csc(C(C)C)n1`, for which the “Percent Effect” value (30 µM, 30.03 µM) was -85.89%.

As for `CC(C)c1nc(CN(C)C(=O)[C@H](N)Cc2ccc(Cl)cc2)cs1`, the “Percent Effect” value (30 µM, 30.03 µM) was -3.528%.

On to `CCN(CC(=O)NC)C(=O)Cc1csc(C(C)C)n1`, for which, for the setting “30 µM, 30.03 µM”, the “Percent Effect” value is recorded as -25.08%.

Consider `CC(C)c1nc(CN(C)C(=O)C(O)c2ccc(Cl)cc2)cs1` (centres undefined), for which the “Percent Effect” value (30 µM, 30.03 µM) turned out to be 3.875%.

`CNC(=O)CN(C)C(=O)Cc1csc(C(C)C)n1`: the “Percent Effect” value (30 µM, 30.03 µM) was 70.2%.

In the case of `Cc1cccc(CN2C(=O)CO[C@@H]3CN(C4CCOCC4)C[C@H]32)c1.O=C(O)C(F)(F)F`, the “Percent Effect” value (30 µM, 30.03 µM) is -46.8%.

For the molecule `O=C(O)C(F)(F)F.O=C(c1ccco1)N1C[C@H]2CCCN(CC3CC3)[C@H]2C1`, the “Percent Effect” value (30 µM, 30.03 µM) was -18.48%.

Consider `CCN(C)c1ncnc2c1CCN(Cc1ccc(F)cc1)CC2.O=C(O)C(F)(F)F.O=C(O)C(F)(F)F`, for which, for the setting “30 µM, 30.03 µM”, the “Percent Effect” value turned out to be 0%.

As to `CC(=O)N1CCOCC2(CN(Cc3ccc(C)o3)CCO2)C1.O=C(O)C(F)(F)F` (centres undefined), the “Percent Effect” value (30 µM, 30.03 µM) is reported as 0.2271%.

In the case of `COCCCC1(CO)CCCN(CCc2ccccn2)C1` (centres undefined), the “Percent Effect” value (30 µM, 30.03 µM) is -19.7%.

In the case of `COCCC1(CO)CCCN(CCCc2ccccc2)C1` (centres undefined), where the note is “30 µM, 30.03 µM”, the “Percent Effect” value is -35.64%.

As to `COCCCC1(CO)CCCN(CCc2ccccc2)C1` (centres undefined), where the note is “30 µM, 30.03 µM”, the “Percent Effect” value came out at 60.85%.

Regarding `COCCn1c(=O)n(C)c(=O)c2ccc(C3CCC(CN)CC3)nc21.Cl` (centres undefined), for the setting “30.3 µM, […]”, the “Percent Effect” value worked out at 8.357%.

Regarding `COc1cccc(CNC(Cc2cccs2)c2nc(C)c(C)s2)c1OC.Cl` (centres undefined), where the note is “30.3 µM, […]”, the “Percent Effect” value is reported as -32.09%.

With `CCc1ccc2nc(C)cc(C(=O)N[C@@H]3CNC[C@H]3O)c2c1`, for the setting “30 µM, 30.03 µM”, the “Percent Effect” value is recorded as -69.69%.

On to `CCc1ccc2nc(C)cc(C(=O)NC[C@@H]3CCNC[C@H]3O)c2c1`, for which the “Percent Effect” value (30 µM, 30.03 µM) is -34.49%.

As for `CCc1ccc2nc(C)cc(C(=O)N[C@@H]3CCCNC3)c2c1`, the “Percent Effect” value (30 µM, 30.03 µM) was determined as 86.43%.

Consider `CCS(=O)(=O)N1CCCC2(COCCN(c3ccccn3)C2)C1.O=C(O)C(F)(F)F` (centres undefined), for which the “Percent Effect” value (30 µM, 30.03 µM) is given as -23.72%.

Take `Cc1nn(C)c(Cl)c1CNCc1cccnc1N1CCOCC1.Cl`: where the note is “30 µM, 30.03 µM”, the “Percent Effect” value is 16.35%.

As for `COC(=O)Cn1c(C)cc(=O)c2cc(F)ccc21`, where the note is “30.3 µM, […]”, the “Percent Effect” value is reported as -56.52%.

As for `CC1(c2ccccc2)CCCN(Cc2cncn2C2CCCC2)C1` (centres undefined), the “Percent Effect” value (30 µM, 30.03 µM) is given as 102.5%.

In the case of `COCCn1cncc1CN1CCCC(C)(c2ccccc2)C1` (centres undefined), the “Percent Effect” value (30 µM, 30.03 µM) is -43.69%.

`CC1(c2ccccc2)CCCN(Cc2cncn2C2CC2)C1` (centres undefined): where the note is “30 µM, 30.03 µM”, the “Percent Effect” value was -39.24%.

Regarding `Cn1ccc(C(=O)N2CCCCC2c2cc(CCO)[nH]n2)n1` (centres undefined), the “Percent Effect” value (30.3 µM, […]) is -16.55%.

For the molecule `O=C(Cc1cccs1)N1C[C@H]2CN(CC3CCCO3)CC[C@H]2C1.O=C(O)C(F)(F)F` (some centres undefined), the “Percent Effect” value (30 µM, 30.03 µM) is -6.249%.

As for `COC(=O)c1cc(C(=O)N2CCOC(C)(C)C2)n(-c2ccccc2)n1`, the “Percent Effect” value (30.3 µM, […]) worked out at 6.059%.

For the molecule `Cc1nc(C)n(CC2CCCN2CC(=O)NCCc2ccsc2)n1` (centres undefined), the “Percent Effect” value (30 µM, 30.03 µM) was -16.47%.

Regarding `CN1CCN(c2ccc(S(N)(=O)=O)cc2C#N)Cc2ccccc21`, the “Percent Effect” value (30.3 µM, […]) is on record as -63.54%.

For `CC(=O)N1CCC(n2ccc(-c3cnc(N4CCOCC4)nc3)n2)CC1`, where the note is “30.3 µM, […]”, the “Percent Effect” value was determined as 26%.

Turning to `CC[C@H](C)Nc1ncc(-c2ccn(C3CCN(C(C)=O)CC3)n2)cn1`, the “Percent Effect” value (30.3 µM, […]) was -5.339%.

`CC(=O)N1CCC(n2ccc(-c3cnc(NCC(C)C)nc3)n2)CC1`: the “Percent Effect” value (30.3 µM, […]) came to 77.59%.

With `CC(C)n1c(=O)nc2n1C(=O)N(c1ccc(Br)cc1)C2`, the “Percent Effect” value (30 µM, 30.03 µM) is on record as -31.4%.

With `N#Cc1cccc(CN2C[C@H](NC(=O)C3CC3)[C@H]3OCCC[C@H]32)c1.O=C(O)C(F)(F)F`, the “Percent Effect” value (30.3 µM, […]) was -35.12%.
